Reference: PubChem BioAssay (NCATS)
Where “and” joins values, the source holds several entries; their conditions need not be identical. Identical values can stand only once. Records with an inconclusive call do not appear. Entries that show only a call come without a potency. Calls of active or inactive are those of the source. Unless noted, calls come from the whole dose curve.

Tests used:
[1] = qHTS assay for small molecule antagonists of peroxisome proliferator-activated receptor delta signaling (AID 588535; active = well fitted inhibition curve with a large enough effect in the signal ratio, with a control signal flat, not every such curve was filed as active; the % refers to the signal ratio;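 for max response: cells co-treated with a PPAR-delta agonist as stimulator during compound exposure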); conditions: HEK293T PPARd-UAS-bla, beta-lactamase FRET ratio, 18 h; 460 nm channel
Procedure, shortened: (§1)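 Reporter: UAS-bla under PPAR-delta response element, HEK293T host. Medium: 2% charcoal/dextran FBS. Dosing: titration, 18 hrs, 37 C. Detection: CCF4, 2 hrs RT, 405 ex/460 and 530 em.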

[2] = molecular target: Peroxisome proliferator-activated receptor delta (Homo sapiens) (UniProt Q03181); experiment: as above
Procedure, shortened: as §1

[3] = molecular target: Peroxisome proliferator-activated receptor gamma (Homo sapiens) (UniProt P37231); experiment: qHTS assay for small molecule agonists of peroxisome proliferator-activated receptor gamma signaling (AID 588536; active = well fitted curve in the direction sought with a large enough effect in the signal ratio, with a control signal flat, not every such curve was filed as active; the % refers to the signal ratio)
Procedure, shortened: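 Ratiometric blue/green fluorescence (405 nm excitation; 460 and 530 nm emission) from CCF4-loaded HEK293 reporter cells serves as signal. Exposure to test compounds lasts 16 h at 37 C in medium containing 1% charcoal/dextran-treated serum.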

[4] = molecular target: Peroxisome proliferator-activated receptor gamma (Homo sapiens) (UniProt P37231); experiment: qHTS assay for small molecule antagonists of peroxisome proliferator-activated receptor gamma signaling (AID 588537; active = well fitted inhibition curve with a large enough effect in the signal ratio, with a control signal flat, not every such curve was filed as active; the % refers to the signal ratio;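 note: reporter cells co-stimulated with 50 nM rosiglitazone agonist during compound treatment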)
Procedure, shortened: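 We seeded GeneBLAzer HEK293 reporter cells at 3000 per well, allowed 6-6.5 h attachment at 37 C, then co-treated with test compound titrations and 50 nM rosiglitazone overnight (16 h). Inhibition was quantified from 460/530 nm emission ratios.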

[5] = molecular target: Vitamin D3 receptor (Homo sapiens) (UniProt P11473); experiment: qHTS assay for small molecule antagonists of vitamin D receptor signaling (AID 588541);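 note: receptor activated by calcitriol during compound treatment; series mostly up to about 77 µM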
Procedure, shortened: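 VDR-UAS-bla HEK293T cells (2000/well, 2% charcoal-stripped FBS) were treated with titrated compounds plus 1-alpha,25-dihydroxyvitamin D3 (50 nM or 3 nM final) for 16 h at 37 C. CCF4 beta-lactamase fluorescence was read; Hill fits gave IC50.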

[6] = molecular target: Vitamin D3 receptor (Homo sapiens) (UniProt P11473); experiment: qHTS assay for small molecule agonists of vitamin D receptor signaling (AID 588543)
Procedure, shortened: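 GeneBLAzer VDR-UAS-bla HEK293T cells in 2% charcoal-stripped FBS medium were dosed with compound titrations for 16 h at 37 °C; CCF4 β-lactamase readout (405 nm ex, 460/530 nm em). EC50 and efficacy from Hill fits, normalized to 50 nM calcitriol (100%) and DMSO (0%).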

[7] = qHTS assay for small molecule agonists of retinoid X receptor alpha signaling (AID 588544); conditions: HEK293T RXRa-UAS-bla, beta-lactamase reporter, 18 h; 530 nm emission
[8] = molecular target: Retinoic acid receptor RXR-alpha (Homo sapiens) (UniProt P19793); experiment: as above
[9] = molecular target: Thyroid hormone receptor beta (Homo sapiens) (UniProt P10828); experiment: qHTS assay for small molecule agonists of thyroid hormone receptor beta signaling (AID 588545)
Procedure, shortened: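 TR-UAS-bla-GripTite HEK 293 cells in medium with 2% charcoal/dextran FBS, 0.1 mM NEAA and 1 mM sodium pyruvate were treated with titrated compounds for 18 hrs at 37 C. Beta-lactamase reporter was read with CCF4 dye (ex 405, em 460/530 nm); EC50 from Hill fits.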

[10] = qHTS assay for small molecule antagonists of retinoid X receptor alpha signaling (AID 588546; active = well fitted inhibition curve with a large enough effect in the signal ratio, with a control signal flat, not every such curve was filed as active; the % refers to the signal ratio;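 note: cells stimulated with 9-cis-retinoic acid as agonist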); conditions: HEK293T RXRa-UAS-bla, beta-lactamase ratio, antagonist mode; measured here: W530 green channel, cytotoxicity proxy
Procedure, shortened: (§2)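 Beta-lactamase reporter inhibition, read as CCF4 fluorescence ratio (ex 405, em 460/530 nm) after 2 h at RT. HEK293T UAS-bla cells, 2500/well, were stimulated with 9-cis-RA at 500 or 100 nM final alongside test compound for 18 h at 37 C.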

[11] = molecular target: Retinoic acid receptor RXR-alpha (Homo sapiens) (UniProt P19793); experiment: as above; conditions: HEK293T RXRa-UAS-bla, beta-lactamase ratio, antagonist mode
Procedure, shortened: as §2

[12] = molecular target: Thyroid hormone receptor beta (Homo sapiens) (UniProt P10828); experiment: qHTS assay for small molecule antagonists of thyroid hormone receptor beta signaling (AID 588547; active = well fitted inhibition curve with a large enough effect in the signal ratio, with a control signal flat, not every such curve was filed as active; the % refers to the signal ratio;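 note: cells stimulated with 0.4 nM T3 agonist during compound exposure; series mostly up to about 77 µM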); conditions: TR-UAS-bla HEK293, beta-lactamase ratio, antagonist mode, 18 h
Procedure, shortened: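 TR-UAS-bla GripTite HEK293 cells in 2% charcoal/dextran FBS medium were preincubated 4 h at 37 C, given compound (0.59 nM to 92 uM) plus 0.4 nM T3 (final) for 18 h, then CCF4 for 2 h at RT; Hill fit gave IC50.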

[13] = molecular target: Voltage-gated inwardly rectifying potassium channel KCNH2 (Homo sapiens) (UniProt Q12809); experiment: qHTS Assay for Small Molecule Inhibitors of the Human hERG Channel Activity (AID 588834; active = well fitted inhibition curve with a large enough effect;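 note: top concentration of the series differs between compounds; lower thallium flux fluorescence means stronger hERG block; nearly all actives have a fitted effect of over 50% in size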)
Procedure, shortened: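 U2OS cells transduced with hERG via BacMam (MOI ~100), plated 2000/well, loaded with FluxOR thallium dye, compound ~10 min, then stimulation buffer; fluorescence decrease read kinetically; AC50 from Hill fits.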

[14] = qHTS assay for small molecule agonists of the antioxidant response element (ARE) signaling pathway (AID 651741; active = well fitted activation curve with a large enough effect in the signal ratio; the % refers to the signal ratio; note: potency is the fitted concentration of half-maximal effect)
Procedure, shortened: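 Compounds in DMSO are pinned onto HepG2 ARE-bla cells (2,000/well) that were preincubated 5 h; plates stay 16 h at 37 C, then beta-lactamase activity is detected with LiveBLAzer B/G substrate by fluorescence.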

[15] = qHTS assay for small molecule activators of the p53 signaling pathway (AID 651743; active = well fitted activation curve with a large enough effect in the signal ratio, not every such curve was filed as active; the % refers to the signal ratio; note: series mostly up to about 92 µM); conditions: HCT-116 p53RE-bla, beta-lactamase FRET ratio, 16 h; stronger effect = higher value
Procedure, shortened: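 Cell-based beta-lactamase reporter (p53 response elements, HCT-116 background). After a 5-hour preincubation, cells received compound for 16 hours at 37 C; substrate development ran 2 hours at room temperature.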

[16] = qHTS assay for small molecule activators of the nuclear factor-kappa B (NF-kB) signaling pathway (AID 651749; active = well fitted activation curve with a large enough effect in the signal ratio; the % refers to the signal ratio; note: series mostly up to about 77 µM); conditions: NF-kB-bla ME-180 cells, beta-lactamase FRET ratio, 16 h; stronger effect = higher value
Procedure, shortened: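 Screening used 2,000 ME-180 reporter cells per well exposed to pinned compound (23 nL) or DMSO; after 16 hr at 37C, beta-lactamase expression under NF-kB control was assessed through FRET.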

Sequence of Peroxisome proliferator-activated receptor gamma (Homo sapiens) (P37231 whole entry, looked up): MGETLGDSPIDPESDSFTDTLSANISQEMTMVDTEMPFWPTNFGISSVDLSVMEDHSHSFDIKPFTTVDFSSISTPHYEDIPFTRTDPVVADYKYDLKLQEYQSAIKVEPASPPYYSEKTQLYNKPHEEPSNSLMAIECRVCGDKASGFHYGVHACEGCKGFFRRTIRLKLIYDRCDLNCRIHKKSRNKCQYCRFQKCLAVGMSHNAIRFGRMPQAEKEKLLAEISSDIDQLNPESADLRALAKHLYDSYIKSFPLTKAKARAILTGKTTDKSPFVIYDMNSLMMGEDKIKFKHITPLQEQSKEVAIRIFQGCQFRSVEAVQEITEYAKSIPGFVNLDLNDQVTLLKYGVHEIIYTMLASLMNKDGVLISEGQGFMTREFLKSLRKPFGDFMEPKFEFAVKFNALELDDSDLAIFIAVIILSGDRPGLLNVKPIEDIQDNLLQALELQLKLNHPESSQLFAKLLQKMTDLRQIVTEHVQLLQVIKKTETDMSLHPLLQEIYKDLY
Sequence of Voltage-gated inwardly rectifying potassium channel KCNH2 (Homo sapiens) (Q12809 whole entry, looked up): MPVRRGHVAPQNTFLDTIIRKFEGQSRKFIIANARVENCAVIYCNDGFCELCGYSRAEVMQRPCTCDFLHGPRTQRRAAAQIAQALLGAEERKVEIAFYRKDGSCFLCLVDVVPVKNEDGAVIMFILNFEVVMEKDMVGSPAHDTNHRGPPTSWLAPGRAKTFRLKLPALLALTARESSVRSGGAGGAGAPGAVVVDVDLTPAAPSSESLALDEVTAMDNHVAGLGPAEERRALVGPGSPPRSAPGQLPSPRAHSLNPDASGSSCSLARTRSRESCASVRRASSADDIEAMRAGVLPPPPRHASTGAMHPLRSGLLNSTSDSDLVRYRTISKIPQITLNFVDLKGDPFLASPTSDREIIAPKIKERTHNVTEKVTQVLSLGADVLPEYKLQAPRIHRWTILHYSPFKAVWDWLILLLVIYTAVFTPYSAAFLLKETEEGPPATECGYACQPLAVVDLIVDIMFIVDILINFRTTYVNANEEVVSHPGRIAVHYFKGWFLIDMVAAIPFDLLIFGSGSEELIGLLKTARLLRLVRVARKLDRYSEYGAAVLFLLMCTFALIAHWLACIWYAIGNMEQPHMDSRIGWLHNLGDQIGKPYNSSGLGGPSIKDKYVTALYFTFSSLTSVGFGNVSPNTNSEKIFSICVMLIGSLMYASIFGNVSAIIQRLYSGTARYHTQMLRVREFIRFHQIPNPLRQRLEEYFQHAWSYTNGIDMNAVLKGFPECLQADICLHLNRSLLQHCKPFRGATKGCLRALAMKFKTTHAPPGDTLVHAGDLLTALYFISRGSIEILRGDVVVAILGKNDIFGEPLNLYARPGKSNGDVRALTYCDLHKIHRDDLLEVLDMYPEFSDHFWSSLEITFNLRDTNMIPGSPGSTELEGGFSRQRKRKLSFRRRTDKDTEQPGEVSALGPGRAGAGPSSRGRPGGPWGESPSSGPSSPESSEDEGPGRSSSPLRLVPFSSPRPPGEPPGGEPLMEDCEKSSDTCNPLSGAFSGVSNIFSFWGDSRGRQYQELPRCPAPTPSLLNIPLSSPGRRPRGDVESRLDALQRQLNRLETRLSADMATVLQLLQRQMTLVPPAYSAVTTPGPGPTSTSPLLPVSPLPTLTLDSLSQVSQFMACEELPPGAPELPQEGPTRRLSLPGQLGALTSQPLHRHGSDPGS
Sequence of Vitamin D3 receptor (Homo sapiens) (P11473 whole entry, looked up): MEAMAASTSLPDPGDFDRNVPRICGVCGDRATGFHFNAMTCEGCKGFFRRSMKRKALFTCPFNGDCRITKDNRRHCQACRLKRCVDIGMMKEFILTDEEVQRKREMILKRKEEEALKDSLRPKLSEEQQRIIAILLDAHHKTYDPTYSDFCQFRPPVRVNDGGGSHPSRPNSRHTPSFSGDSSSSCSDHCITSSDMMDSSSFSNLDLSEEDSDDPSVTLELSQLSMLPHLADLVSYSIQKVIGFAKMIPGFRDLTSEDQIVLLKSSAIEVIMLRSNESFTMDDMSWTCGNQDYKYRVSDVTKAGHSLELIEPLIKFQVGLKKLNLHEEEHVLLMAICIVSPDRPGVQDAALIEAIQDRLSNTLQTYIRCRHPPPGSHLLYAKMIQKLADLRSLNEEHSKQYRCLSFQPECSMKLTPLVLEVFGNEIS
Sequence of Thyroid hormone receptor beta (Homo sapiens) (P10828 whole entry, looked up): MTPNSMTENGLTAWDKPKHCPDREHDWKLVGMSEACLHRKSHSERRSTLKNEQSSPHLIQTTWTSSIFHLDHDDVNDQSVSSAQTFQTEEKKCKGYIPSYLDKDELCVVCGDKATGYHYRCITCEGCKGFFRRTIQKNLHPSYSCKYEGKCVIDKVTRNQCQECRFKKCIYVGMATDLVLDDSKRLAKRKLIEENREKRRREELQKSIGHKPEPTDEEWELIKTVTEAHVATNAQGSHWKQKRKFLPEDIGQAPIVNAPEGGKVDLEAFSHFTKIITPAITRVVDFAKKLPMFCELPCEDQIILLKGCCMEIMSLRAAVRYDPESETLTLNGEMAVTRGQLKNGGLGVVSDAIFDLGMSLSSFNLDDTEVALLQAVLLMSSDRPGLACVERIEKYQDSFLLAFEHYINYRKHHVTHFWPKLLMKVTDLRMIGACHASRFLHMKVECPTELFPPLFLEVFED
Sequence of Retinoic acid receptor RXR-alpha (Homo sapiens) (P19793 whole entry, looked up): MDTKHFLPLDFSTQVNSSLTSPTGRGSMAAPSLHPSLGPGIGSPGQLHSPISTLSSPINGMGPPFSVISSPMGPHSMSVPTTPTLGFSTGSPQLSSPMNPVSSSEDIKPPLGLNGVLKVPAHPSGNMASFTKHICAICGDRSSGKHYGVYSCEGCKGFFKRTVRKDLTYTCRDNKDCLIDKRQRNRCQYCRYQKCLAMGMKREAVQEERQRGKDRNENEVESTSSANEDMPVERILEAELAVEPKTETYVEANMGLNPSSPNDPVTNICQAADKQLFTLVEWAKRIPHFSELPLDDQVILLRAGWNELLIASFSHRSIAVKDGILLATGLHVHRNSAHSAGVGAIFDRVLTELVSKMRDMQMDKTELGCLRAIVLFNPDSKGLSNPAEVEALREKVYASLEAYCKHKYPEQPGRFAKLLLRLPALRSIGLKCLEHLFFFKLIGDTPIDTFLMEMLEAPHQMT
Sequence of Peroxisome proliferator-activated receptor delta (Homo sapiens) (Q03181 whole entry, looked up): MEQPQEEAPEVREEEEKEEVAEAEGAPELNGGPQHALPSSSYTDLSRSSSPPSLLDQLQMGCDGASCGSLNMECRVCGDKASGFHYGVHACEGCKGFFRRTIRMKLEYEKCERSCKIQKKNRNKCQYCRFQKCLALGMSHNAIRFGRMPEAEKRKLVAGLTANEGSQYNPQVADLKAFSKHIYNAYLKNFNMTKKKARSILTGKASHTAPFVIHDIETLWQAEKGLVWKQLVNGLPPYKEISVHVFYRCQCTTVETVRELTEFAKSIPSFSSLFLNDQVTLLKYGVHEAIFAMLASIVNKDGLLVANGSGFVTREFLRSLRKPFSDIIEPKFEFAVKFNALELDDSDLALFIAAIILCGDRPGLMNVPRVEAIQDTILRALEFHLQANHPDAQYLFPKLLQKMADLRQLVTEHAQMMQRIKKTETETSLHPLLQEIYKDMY

SMILES | max response [1] | Potency [2] | outcome [3] | outcome [4] | outcome [5] | outcome [6] | max response [7] | outcome [8] | outcome [9] | max response [10] | max response [11] | activity change % (negative = inhibition) [12] | Potency [13] | Potency [14] | activation [15] | activation [16]
Nc1cc([N+](=O)[O-])ccc1C(=O)O | -33% and 11% | inactive | inactive | inactive | inactive | inactive | 8.72% and -23.6% | inactive | inactive | -12.5% and -8.81% | 19.8% (inactive) and -9.41% (inactive) | 7.18% (inactive) and -9.31% (inactive) | inactive | inactive | -3.96% (inactive) and 3.5% (inactive) | –
Cc1cccc(C)c1O | -20.4% | inactive | inactive | inactive | inactive | inactive | -16.7% | inactive | inactive | 3.79% | -1.13% (inactive) | -9.8% (inactive) | inactive | – | -0.5% (inactive) | -0.357% (inactive)
O=[N+]([O-])c1cccc(Cl)c1 | 4.21% | – | inactive | inactive | inactive | inactive | -8.32% | inactive | inactive | -3.93% | 7.77% (inactive) | -12.9% (inactive) | inactive | inactive | -3.73% (inactive) | 0.464% (inactive)
C/C=C(/C)C#N | 26.2% | inactive | inactive | – | inactive | – | -23.6% | inactive | inactive | 0.293% | 32% (inactive) | 15% (inactive) | inactive | inactive | -0.853% (inactive) | -0.053% (inactive)
Cc1ccc2c(c1[N+](=O)[O-])C(=O)c1ccccc1C2=O | – | – | inactive | – | inactive | inactive | -1.88% | inactive | inactive | -5.46% | -0.36% (inactive) | -11.5% (inactive) | inactive | 11.9 µM (active) | 7.91% (inactive) | -0.166% (inactive)
NC(=O)c1ccccc1[N+](=O)[O-] | -1.98% | inactive | inactive | inactive | – | – | -9.31% | inactive | inactive | 3.46% | 0.827% (inactive) | 5.01% (inactive) | inactive | inactive | -0.853% (inactive) | -0.661% (inactive)
Nc1ccccc1S(=O)(=O)O | -23.8% | – | inactive | inactive | inactive | – | 0.0246% | inactive | inactive | -2.85% | 1.63% (inactive) | 5.88% (inactive) | inactive | – | -0.779% (inactive) | -0.0968% (inactive)
CCC=O | -3.11% | inactive | inactive | – | inactive | – | 2.22% | inactive | inactive | -6.66% | 0.991% (inactive) | -3.74% (inactive) | inactive | inactive | -0.942% (inactive) | -1.21% (inactive)
C[C@@H]1CC2(OC3C[C@@]4(C)C5=CC[C@H]6C(C)(C)C(O[C@@H]7OC[C@@H](O)[C@H](O)[C@H]7O)CC[C@@]67C[C@@]57CC[C@]4(C)C31)OC(O)C1(C)OC21 (stereo partly drawn) | – | – | – | – | inactive | – | – | – | inactive | – | – | – | inactive | 75 µM (active) | -4.93% (inactive) | -1.92% (inactive)
COC(=O)c1ccccc1 | 19.3% | – | inactive | inactive | inactive | inactive | 0.622% | inactive | – | -5.14% | 4.4% (inactive) | -7.56% (inactive) | inactive | – | 7.4% (inactive) | 1.41% (inactive)
NCCCCCCN | -19.3% | inactive | inactive | – | inactive | inactive | 1.96% | inactive | inactive | -3.24% | 17.1% (inactive) | – | inactive | inactive | -1.12% (inactive) | -0.106% (inactive)
CCCCCNCCCCC | -18.6% | inactive | inactive | – | inactive | inactive | 1.44% and -10.1% | inactive | inactive | -1.51% and -1.45% | 4.32% (inactive) and 13.3% (inactive) | -1.69% (inactive) and -17.1% (inactive) | inactive | inactive | -2.16% (inactive) and -1.29% (inactive) | –
[O-]/[N+](=N\O)c1ccccc1 | – | – | inactive | – | inactive | inactive | – | – | inactive | – | – | – | inactive | – | -2.28% (inactive) | –
Cc1ccc(Cl)cc1 | -18% | inactive | inactive | – | inactive | inactive | 0.942% | inactive | – | -3.57% | 8.67% (inactive) | – | inactive | inactive | -2.72% (inactive) | –
ClC/C=C/CCl | – | – | inactive | inactive | inactive | inactive | -8.83% | inactive | inactive | -5.15% | 0.33% (inactive) | 19.3% (inactive) | inactive | – | -2.54% (inactive) | –
Cc1cccc2ccccc12 | – | – | inactive | inactive | inactive | inactive | -13.1% | inactive | inactive | -10.1% | 0.915% (inactive) | 12.2% (inactive) | inactive | inactive | -1.93% (inactive) | -1.12% (inactive)
CCCCC(CC)CNCC(CC)CCCC (stereo not drawn) | 11.3% | inactive | – | – | inactive | inactive | 2.31% | inactive | inactive | 0.349% | 10% (inactive) | 4.7% (inactive) | – | inactive | – | -0.684% (inactive)
CC(=O)OCc1ccco1 | -12.4% | inactive | inactive | – | inactive | inactive | 9.34% | inactive | – | -0.347% | 29.2% (inactive) | -12.4% (inactive) | inactive | – | – | 0.228% (inactive)
